These results are taken from PubChem BioAssay.

One assay addresses Albumin (Bos taurus) (UniProt P02769). Nature of the assay: bovine serum albumin binders on microarray, profiling panel, artefact control for SMM control protein annotation, biochemical, small-molecule microarray, Alexa647 label, 635/667 nm fluorescence (AID 1118).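 Further: score merges 667 nm emission intensity and signal-to-noise per printed compound spot.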 The settings on record: BSA-A647 binding, fluorescence 635 nm, higher = more signal.
Assay [1] is described as follows: small-molecule microarray binders of probe aXIP, primary screen, biochemical, NeuroSMM set, 635/667 nm fluorescence (AID 1119).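 Further: probe is the protein aXip251-270 applied at 1 µg/mL to compound-printed slides; binding of probe to printed compounds measured as 667 nm fluorescence plus signal to noise.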 The settings on record: higher = more signal, called active from +8 up or from −8 down.
Assay [2] is described as follows: small-molecule binders of probe aNOTCH3, primary screen, biochemical, small-molecule microarray, 635/667 nm fluorescence (AID 1120).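 Further: probe is a biotin-tagged antibody raised against NOTCH3 rather than NOTCH3 protein; score merges spot fluorescence near 667 nm with spot signal to noise.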 The settings on record: higher = more signal.
Assay [3] is described as follows: small-molecule binders of probe aNOTCH2, primary screen, biochemical, small-molecule microarray, 635/667 nm fluorescence (AID 1121).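 Further: score merges feature fluorescence read at 667 nm with its signal to noise.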 The settings on record: higher = more signal.
In assay [4] the target is Carbonic anhydrase 2 (Homo sapiens) (UniProt P00918). Nature of the assay: CAII small-molecule binders, profiling panel, biochemical, small-molecule microarray, Alexa647-labelled CAII (AID 1122). The settings on record: CAII-A647 binding fluorescence, higher = more signal.
The nature of assay [5]: COS7 lysate on small-molecule microarray, probe aHis, 635 nm (AID 1123).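 Further: z-score combines 667nm fluorescence intensity with signal-to-noise per printed compound spot.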 The settings on record: COS7 cell lysate, fluorescence, higher = more signal.
The nature of assay [6]: compound binding in COS7 lysate, probe aLAP1, primary screen, cell lysate, small-molecule microarray (AID 1124).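 Further: lysate comes from COS7 cells expressing LAP1 and is applied at 0.3 µg/mL; score merges spot fluorescence near 667 nm with signal-to-noise over triplicate slides.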 The settings on record: probe aLAP1, fluorescence, higher = more signal.
For a further assay, the system named is Sam68 (KHDRBS1). In words: Sam68 small-molecule binders, primary screen, biochemical, small-molecule microarray, 635 nm fluorescence (AID 1125).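 Further: score merges 667 nm channel intensity with signal to noise over triplicate slides.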 The settings on record: small-molecule microarray binding, higher = more signal.
Assay [7] deals with Chordin-like protein 2 (CHRDL2). Nature of the assay: CHRDL2 small-molecule binders, primary screen, biochemical, small-molecule microarray, 635 nm fluorescence (AID 1126).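 Further: printed compound slides probed with Chrdl2 protein at 4 µg/mL for 1 h at 4 C; score merges 667 nm emission intensity with signal to noise over three replicate slides.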 Conditions: small-molecule microarray binding, fluorescence 635 nm; higher = more signal.
In assay [8] the target is Concanavalin-A (Canavalia ensiformis) (UniProt P02866). In words: ConA small-molecule binders, primary screen, artefact control for SMM control protein annotation, biochemical, small-molecule microarray, Alexa647 label, 635 nm (AID 1127).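 Further: z combines 667 nm emission intensity with signal-to-noise across three replicate slides.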 The settings on record: ConA-A647 binding fluorescence, higher = more signal.
Assay [9] in a line: anti-His antibody binders, primary screen, artefact control for SMM control protein annotation, biochemical, small-molecule microarray, 635 nm fluorescence (AID 1128).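 Further: score merges feature fluorescence with signal-to-noise for each printed compound spot.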 The settings on record: anti-His Alexa647 antibody binding, higher = more signal.
Assay [10] deals with Human papillomavirus type 1a E7 protein (residues 1-88). Nature of the assay: HPV1a E7 small-molecule binders, primary screen, biochemical, small-molecule microarray, residues 1-88, 635 nm (AID 1129). The settings on record: small-molecule microarray binding, fluorescence 635 nm; higher = more signal.
For assay [11], the target named is Focal adhesion kinase 1 (Homo sapiens) (UniProt Q05397). In words: small-molecule microarray binders of FAK, primary screen, biochemical, 635/667 nm fluorescence, BSA, DTT (AID 1130).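 Further: composite of spot emission at 667 nm and signal to noise over triplicate slides.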 The settings on record: PTK2 binding, 635 nm fluorescence, higher = more signal.
Assay [12] has as its system Fibrinogen (Alexa647-labelled). Nature of the assay: fibrinogen binders on compound microarrays, profiling panel, artefact control for SMM control-protein annotation, biochemical, small-molecule microarray, 635/667 nm fluorescence (AID 1131).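 Further: z-score merges 667 nm fluorescence with per-spot signal-to-noise over triplicate slides.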 The settings on record: fibrinogen-A647 binding fluorescence, higher = more signal.
In assay [13] the target is Follistatin (Homo sapiens) (UniProt P19883). In words: follistatin binders on small-molecule microarrays, primary screen, biochemical, small-molecule microarray, 635/667 nm fluorescence (AID 1132). The settings on record: FST binding, 635 nm fluorescence, higher = more signal.
Assay [14] has as its target Fibroblast growth factor 2 (Homo sapiens) (UniProt P09038). Nature of the assay: FGF2 binders on small-molecule microarrays, primary screen, biochemical, small-molecule microarray, 635/667 nm fluorescence (AID 1133). The settings on record: small-molecule microarray binding, FGF2, fluorescence 635/667; higher = more signal.
A short description of assay [15]: mitochondrial membrane potential change in A549 cells, profiling panel, cell-based, JC-1 fluorescence, basal, 24 h, 100 nL (AID 1138).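 Further: A549 lung adenocarcinoma cells under basal conditions with no added stimulus; test concentration not given here.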 Conditions: higher = more signal.
For another assay, the system named is Lefty1. In words: Lefty1 binders on small-molecule microarrays, primary screen, biochemical, small-molecule microarray, 635/667 nm fluorescence (AID 1139). Conditions: small-molecule microarray binding, fluorescence 635/667; higher = more signal.
The subject of assay [16] is wheat germ agglutinin (Triticum aestivum), Alexa647-labelled. Nature of the assay: wheat germ agglutinin binders on compound microarrays, profiling panel, artefact control for SMM control-protein annotation, biochemical, small-molecule microarray, 635/667 nm fluorescence (AID 1140).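 Further: score merges 667 nm feature emission with signal to noise over triplicate slides.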 Conditions: WGA-A647 binding, 635 nm fluorescence, higher = more signal.
Assay [17] concerns the target Luciferin 4-monooxygenase (Photinus pyralis) (UniProt P08659). Nature of the assay: firefly luciferase enzyme inhibitors, primary screen, biochemical, luminescence, purified enzyme, 2006 set (AID 1141).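 Further: cell-free assay with purified firefly luciferase at 100 ng per well in PBS; test concentration not given here.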 The settings on record: SteadyGlo luminescence, 30 min, higher = more signal, called active from +8 up or from −8 down.

The structures appear in SMILES notation. Active and inactive are the calls of the source.

Sequence of Luciferin 4-monooxygenase (Photinus pyralis) (P08659 whole entry, looked up): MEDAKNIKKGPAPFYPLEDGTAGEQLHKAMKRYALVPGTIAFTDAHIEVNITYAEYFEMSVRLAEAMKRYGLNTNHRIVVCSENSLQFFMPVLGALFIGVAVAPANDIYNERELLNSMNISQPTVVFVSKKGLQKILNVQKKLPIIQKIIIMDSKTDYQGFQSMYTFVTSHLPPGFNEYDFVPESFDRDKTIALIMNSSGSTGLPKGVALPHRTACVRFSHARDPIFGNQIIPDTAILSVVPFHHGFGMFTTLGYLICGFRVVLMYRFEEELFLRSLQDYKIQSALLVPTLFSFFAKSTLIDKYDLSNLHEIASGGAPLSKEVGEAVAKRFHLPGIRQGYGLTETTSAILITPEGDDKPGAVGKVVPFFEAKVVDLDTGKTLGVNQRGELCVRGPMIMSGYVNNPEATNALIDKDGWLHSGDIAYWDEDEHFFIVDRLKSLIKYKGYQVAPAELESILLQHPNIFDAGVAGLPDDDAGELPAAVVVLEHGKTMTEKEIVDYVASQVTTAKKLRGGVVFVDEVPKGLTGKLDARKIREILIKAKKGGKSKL
Sequence of Concanavalin-A (Canavalia ensiformis) (P02866 whole entry, looked up): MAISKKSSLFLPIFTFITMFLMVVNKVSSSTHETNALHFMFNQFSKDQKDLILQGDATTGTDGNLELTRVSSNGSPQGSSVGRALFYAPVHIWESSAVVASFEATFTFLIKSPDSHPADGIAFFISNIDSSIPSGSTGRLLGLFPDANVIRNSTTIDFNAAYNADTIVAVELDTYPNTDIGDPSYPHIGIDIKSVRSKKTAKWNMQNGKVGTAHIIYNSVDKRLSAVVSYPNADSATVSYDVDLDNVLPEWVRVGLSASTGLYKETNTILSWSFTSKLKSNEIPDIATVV
Sequence of Focal adhesion kinase 1 (Homo sapiens) (Q05397 whole entry, looked up): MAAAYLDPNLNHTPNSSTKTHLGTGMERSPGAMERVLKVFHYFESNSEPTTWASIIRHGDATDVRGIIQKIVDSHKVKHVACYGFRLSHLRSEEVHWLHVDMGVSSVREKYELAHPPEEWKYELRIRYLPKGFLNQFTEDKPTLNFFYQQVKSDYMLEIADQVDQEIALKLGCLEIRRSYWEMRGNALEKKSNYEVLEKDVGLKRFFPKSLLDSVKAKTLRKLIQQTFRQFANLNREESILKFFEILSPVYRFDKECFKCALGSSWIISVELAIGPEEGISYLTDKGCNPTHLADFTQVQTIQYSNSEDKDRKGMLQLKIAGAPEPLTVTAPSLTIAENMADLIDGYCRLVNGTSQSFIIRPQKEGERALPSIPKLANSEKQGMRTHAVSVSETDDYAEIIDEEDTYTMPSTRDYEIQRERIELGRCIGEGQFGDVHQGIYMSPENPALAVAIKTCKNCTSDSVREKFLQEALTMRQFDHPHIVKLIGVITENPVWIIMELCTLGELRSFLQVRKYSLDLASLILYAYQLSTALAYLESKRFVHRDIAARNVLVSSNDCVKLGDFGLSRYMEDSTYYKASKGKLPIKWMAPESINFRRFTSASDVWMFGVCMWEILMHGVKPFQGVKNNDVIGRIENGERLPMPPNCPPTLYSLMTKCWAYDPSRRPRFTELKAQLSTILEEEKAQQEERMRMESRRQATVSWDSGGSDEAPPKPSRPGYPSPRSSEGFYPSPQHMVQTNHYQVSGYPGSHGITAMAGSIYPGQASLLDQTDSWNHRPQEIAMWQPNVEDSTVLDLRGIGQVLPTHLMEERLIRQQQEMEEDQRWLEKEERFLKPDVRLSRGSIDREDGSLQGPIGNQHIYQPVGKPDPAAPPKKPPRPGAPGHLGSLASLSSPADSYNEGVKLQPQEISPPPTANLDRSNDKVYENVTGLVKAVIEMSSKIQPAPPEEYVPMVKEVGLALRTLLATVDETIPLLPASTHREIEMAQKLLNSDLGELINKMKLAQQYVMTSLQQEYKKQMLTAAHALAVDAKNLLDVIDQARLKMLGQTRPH
Sequence of Fibroblast growth factor 2 (Homo sapiens) (P09038 whole entry, looked up): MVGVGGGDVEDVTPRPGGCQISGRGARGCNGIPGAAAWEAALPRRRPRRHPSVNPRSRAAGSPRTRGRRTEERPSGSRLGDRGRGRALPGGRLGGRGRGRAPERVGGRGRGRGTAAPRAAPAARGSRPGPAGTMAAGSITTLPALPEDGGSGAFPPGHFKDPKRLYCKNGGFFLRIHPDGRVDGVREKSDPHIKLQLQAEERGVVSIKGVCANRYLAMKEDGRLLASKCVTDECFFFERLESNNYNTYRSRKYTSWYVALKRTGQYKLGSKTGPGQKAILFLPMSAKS
Sequence of Follistatin (Homo sapiens) (P19883 whole entry, looked up): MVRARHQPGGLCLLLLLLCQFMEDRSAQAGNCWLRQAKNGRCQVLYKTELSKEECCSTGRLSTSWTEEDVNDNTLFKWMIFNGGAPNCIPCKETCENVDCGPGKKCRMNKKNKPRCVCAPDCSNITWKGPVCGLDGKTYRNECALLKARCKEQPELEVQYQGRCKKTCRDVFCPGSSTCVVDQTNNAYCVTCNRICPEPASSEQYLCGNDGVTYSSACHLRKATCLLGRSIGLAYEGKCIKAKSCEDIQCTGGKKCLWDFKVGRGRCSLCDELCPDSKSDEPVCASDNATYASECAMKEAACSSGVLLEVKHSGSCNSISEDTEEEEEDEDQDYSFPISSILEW
Sequence of Albumin (Bos taurus) (P02769 whole entry, looked up): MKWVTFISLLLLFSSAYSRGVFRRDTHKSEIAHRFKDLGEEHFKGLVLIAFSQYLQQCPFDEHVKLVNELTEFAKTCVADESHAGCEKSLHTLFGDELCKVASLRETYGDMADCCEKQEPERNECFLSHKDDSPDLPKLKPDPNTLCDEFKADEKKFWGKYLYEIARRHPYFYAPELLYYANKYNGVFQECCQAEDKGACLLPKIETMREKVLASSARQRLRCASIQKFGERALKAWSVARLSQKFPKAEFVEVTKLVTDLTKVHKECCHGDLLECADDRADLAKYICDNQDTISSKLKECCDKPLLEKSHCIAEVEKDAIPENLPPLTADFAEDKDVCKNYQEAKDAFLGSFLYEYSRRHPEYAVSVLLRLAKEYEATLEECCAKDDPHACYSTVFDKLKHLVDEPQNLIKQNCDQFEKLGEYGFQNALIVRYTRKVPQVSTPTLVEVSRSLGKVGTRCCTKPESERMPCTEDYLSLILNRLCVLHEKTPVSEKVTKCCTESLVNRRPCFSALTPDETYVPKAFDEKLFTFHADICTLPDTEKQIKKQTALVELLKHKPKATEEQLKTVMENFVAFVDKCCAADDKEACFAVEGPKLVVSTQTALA

As to `CO[C@H]1O[C@H](CO)[C@@H](OC(=O)Nc2ccc3c(c2)OCO3)[C@H](OC(=O)Nc2ccc3c(c2)OCO3)[C@@H]1OC(=O)Nc1ccc2c(c1)OCO2`, the composite z-score was 0.792 in the assay with Albumin (Bos taurus); 0.0789 in [2]; -0.0349 in assay [3]; 0.572 in assay [4]; 2.51 in assay [5]; 0.943 in assay [6]. Besides, the composite z-score in the assay with Sam68 (KHDRBS1) worked out at 1.31; in assay [7] it was 0.12; in assay [8], 0.954; in assay [9], 1.67; in assay [10], 1.3; in assay [11], 0.347. Besides, the composite z-score in [12] came to 1; in assay [13], 0.997; in [14], 0.366; in the assay with Lefty1, 0.484; in [16], 0.682. In [1], the composite Z-score is 0.871 (inactive). In addition, the z-score is 0.0347 in assay [15] and -9.67 (active) in assay [17].

Consider `COc1ccc(C(=O)Nc2ccc(CN3C(=O)[C@]4(O[C@H](CC(=O)N5Cc6ccccc6C[C@H]5CO)[C@@H]([Si](C)(C)c5ccc(OC)cc5)[C@@H]4C)c4ccccc43)cc2)cc1`, for which the composite z-score in the assay with Albumin (Bos taurus) was -0.254; in [2] it was -0.0377; in [3] it was -0.0995; in [4] it was 0.151; in assay [5], 1.1; in [6] it was 0.0688. Also, the composite z-score turned out to be 1.17 in the assay on Sam68 (KHDRBS1); 1.14 in [7]; 0.67 in [8]; 1.46 in assay [9]; 1.16 in assay [10]; 0.353 in [11]. Further, the composite z-score in assay [12] came to 0.547; in assay [13], 1.1; in assay [14], 1.35; with Lefty1 it was 1.08; in assay [16] it was 0.75. Moreover, the composite Z-score in assay [1] was -0.236 (inactive). Further, the values for the z-score in assay [15] and in assay [17] were -0.615 and -0.379 (inactive), respectively.

Take `CCCC=C(CCC)[C@@H](NS(=O)(=O)CC12CCC(CC1=O)C2(C)C)c1ccc(C(=O)OC)cc1` (stereo not given in full): the composite z-score is 0.0225 in the assay with Albumin (Bos taurus); 0.344 in [2]; 0.0727 in [3]; -0.0343 in [4]; 2.12 in assay [5]; 0.154 in [6]. The composite z-score in the assay with Sam68 (KHDRBS1) was 0.96; in assay [7], -0.14; in [8], 0.438; in assay [9], 1.33; in assay [10] it was 0.71; in assay [11], 0.187. Also, the composite z-score in assay [12] is 0.0749; in assay [13], 0.107; in [14] it was -0.056; in the assay on Lefty1, 0.134; in assay [16] it was 0.301. Also, the composite Z-score in [1] is 0.234 (inactive). Besides, the z-score in [15] is 0.237; in assay [17], 2.15 (inactive).

For the compound `C=CCOC(=O)[C@@]1(Cc2ccccc2)C[C@H]2CO[C@H](c3ccc(OC)cc3)N2C1=O`, the composite z-score with Albumin (Bos taurus) is 0.484; in assay [2] it was -0.0615; in assay [3], -0.107; in [4], -0.0067; in assay [5], 0.146; in [6], 0.0469. The composite z-score with Sam68 (KHDRBS1) amounted to 0.168; in [7], 0.194; in assay [8], 0.192; in [9], 0.848; in assay [10] it was 0.191; in [11], 0.575. Moreover, the composite z-score in assay [12] is 0.494; in [13], 0.3; in assay [14], 0.186; with Lefty1, 0.55; in assay [16], 0.133. The composite Z-score in assay [1] was -0.415 (inactive). Further, the figures for the z-score in assay [15] and in [17] were 0.272 and -0.0402 (inactive), respectively.

With `C[C@@H]1NC(=O)[C@@H](Cc2ccccc2)NC(=O)[C@@]23C(=O)N[C@@H](Cc4ccccc4)C2[C@H](C)[C@@]2(C)O[C@H]2C3/C=C/C/C=C\CNC1=O` (stereo not given in full), the composite z-score is 0.324 with Albumin (Bos taurus); -0.277 in [2]; -0.125 in [3]; 0.493 in assay [4]; 1.05 in [5]; 0.074 in [6]. Also, the composite z-score in the assay with Sam68 (KHDRBS1) was 0.126; in assay [7] it was -0.153; in assay [8], -0.447; in assay [9], -0.116; in assay [10] it was -0.514; in [11], -0.0535. For the same compound, the composite z-score was -0.913 in [12]; 0.41 in assay [13]; -0.0086 in [14]; 0.633 in the assay with Lefty1; -0.889 in [16]. Besides, in [1], the composite Z-score was -0.888 (inactive). Also, the z-score is -0.0637 in [15] and -1.03 (inactive) in [17].
